Measured values: PubChem BioAssay (NCI)
This is part of a sample that, as a whole, favours compounds with a hit. Of some 79,000 tested, about 15% had one in any assay. Active and inactive are the calls of the source. No stated cut-off is given here; in the data, active means growth inhibition above about 70%; inactive means the rest.

Key:
[1] = NCI Yeast Anticancer Drug Screen. Data for the rad52 strain (AID 147);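 further: 0% = growth of vehicle-treated control cultures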; conditions: S. cerevisiae rad52 mutant growth inhibition, hits give high values
Summary of the method: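 Read-out: growth inhibition versus vehicle-treated controls. Cells were a DNA repair-deficient yeast strain treated with compounds.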

[2] = NCI Yeast Anticancer Drug Screen. Data for the rad50EPP+ strain (AID 151);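 further: 0% = growth of vehicle-treated control cultures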; conditions: S. cerevisiae rad50 mutant strain, hits give high values
Summary of the method: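 Growth inhibition read against vehicle controls in rad50EPP+ yeast, a strain altered in DNA damage repair, after compound exposure.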

[3] = NCI Yeast Anticancer Drug Screen. Data for the mgt1 strain (AID 153); conditions: S. cerevisiae mgt1 mutant growth inhibition, hits give high values
Summary of the method: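 mgt1 yeast grown with test compound; read-out is growth inhibition versus vehicle-treated cultures.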

[4] = NCI Yeast Anticancer Drug Screen. Data for the rad50 strain (AID 155);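 further: 0% = growth of vehicle-only cultures of the same strain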; conditions: S. cerevisiae rad50 strain growth inhibition, hits give high values
Summary of the method: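 Compounds were tested on a yeast strain with an engineered DNA damage repair alteration; the reported value is growth inhibition normalised to vehicle treatment.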

[5] = NCI Yeast Anticancer Drug Screen. Data for the mec2-1 strain (AID 157); conditions: S. cerevisiae mec2-1 strain, hits give high values
Summary of the method: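 Yeast mec2-1 mutant treated with compound. Readout: growth inhibition vs vehicle controls.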

[6] = NCI Yeast Anticancer Drug Screen. Data for the sgs1 mgt1 strain (AID 161);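 further: 0% = growth of cultures given vehicle only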; conditions: S. cerevisiae sgs1 mgt1 strain, hits give high values
Summary of the method: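 Inhibition of yeast growth, normalised to vehicle-treated controls, is reported for a strain bearing genetic alterations in DNA damage repair.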

[7] = NCI Yeast Anticancer Drug Screen. Data for the CLN2oe strain (AID 163);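 further: 0% = growth of vehicle-only control cultures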; conditions: S. cerevisiae CLN2oe strain, hits give high values
Summary of the method: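 Read-out: yeast growth inhibition, expressed relative to vehicle-only controls. The strain bears an engineered cell-cycle alteration.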

[8] = NCI Yeast Anticancer Drug Screen. Data for the cln2 rad14 strain (AID 165);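 further: 0% = growth equal to vehicle treated cultures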; conditions: S. cerevisiae cln2 rad14 strain, hits give high values
Summary of the method: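 cln2 rad14 yeast strain; compound exposure; growth inhibition read vs vehicle controls.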

[9] = NCI Yeast Anticancer Drug Screen. Data for the bub3 strain (AID 167); conditions: S. cerevisiae bub3 mutant strain, hits give high values
Summary of the method: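 Growth of a checkpoint-deficient yeast mutant is measured after compound exposure. Values represent inhibition relative to vehicle.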

[10] = NCI Yeast Anticancer Drug Screen. Data for the wt2 strain (AID 169);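 further: 0% = growth of vehicle-treated yeast cultures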; conditions: S. cerevisiae wt2 strain growth inhibition, hits give high values
Summary of the method: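 Read-out: growth inhibition versus vehicle-treated control cultures after compound exposure of the yeast strain.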

[11] = NCI Yeast Anticancer Drug Screen. Data for the mlh1 strain (AID 171);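 further: 0% = growth of vehicle-treated control cultures of the same strain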; conditions: S. cerevisiae mlh1 strain growth inhibition, hits give high values
Summary of the method: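 Read-out: growth inhibition versus vehicle controls. Strain: engineered yeast with a defined DNA repair or cell cycle defect, compound-treated.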

[12] = NCI Yeast Anticancer Drug Screen. Data for the sgs1 strain (AID 173);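 further: 0% = growth of vehicle-only control cultures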; conditions: S. cerevisiae sgs1 mutant, hits give high values
Summary of the method: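 Read-out: yeast growth inhibition relative to vehicle controls, following compound exposure of a strain with a defined DNA repair/cell cycle alteration.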

[13] = NCI Yeast Anticancer Drug Screen. Data for the mlh1 rad18 strain (AID 175); conditions: S. cerevisiae mlh1 rad18 strain growth inhibition, hits give high values
Summary of the method: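 Yeast w/ defined DNA-repair lesions; compound exposure; growth vs vehicle controls → % inhibition.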

[14] = NCI Yeast Anticancer Drug Screen. Data for the rad18 strain (AID 177); conditions: S. cerevisiae rad18 mutant growth inhibition, hits give high values
Summary of the method: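 Readout: growth inhibition vs vehicle controls. Cells: genetically altered yeast strain, DNA repair defect.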

[15] = NCI Yeast Anticancer Drug Screen. Data for the wt1 strain (AID 149);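 further: 0% = growth of vehicle-treated wt1 cultures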; conditions: S. cerevisiae wt1 strain (SPY 50644) growth inhibition, hits give high values
Summary of the method: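 Readout: yeast growth inhibition, normalised to vehicle controls, in the wt1 strain exposed to test compounds.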

[16] = NCI Yeast Anticancer Drug Screen. Data for the rad14 strain (AID 159);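 further: 0% = growth of vehicle-treated control cultures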; conditions: S. cerevisiae rad14 strain growth inhibition, hits give high values
Summary of the method: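 Compound-treated yeast with a defined DNA-repair lesion; growth inhibition normalised to vehicle-treated cultures.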

[17] = at 5.0 µM (retest, dose inferred, filed as 0.5)
[18] = at 50.0 µM (retest, dose inferred, filed as 5.0)

Measured: growth inhibition

COC(=O)C1c2cc3c(c(O)c2C(O)CC1(C)O)C(=O)c1c(O)cc2c(c1C3=O)OC1OC2(C)C(O)C(N(C)C)C1O (stereo unspecified)
active: [1]; at 33.0 µM 85% | [1]; at 100.0 µM 93% | [3]; at 100.0 µM 95% | [4]; at 11.0 µM 86% | [4]; at 33.0 µM 94% | [4]; at 50.0 µM 98% | [4]; at 100.0 µM 93% | [5]; at 33.0 µM 96% | [5]; [18] 92% | [5]; at 50.0 µM 95.3% | [5]; at 100.0 µM 94% | [6]; at 50.0 µM 98% | [7]; at 33.0 µM 73% | [7]; at 100.0 µM 89% | [8]; [18] 85% | [8]; at 50.0 µM 78.2% | [9]; at 33.0 µM 95% | [9]; [18] 97% | [9]; at 50.0 µM 90.9% | [9]; at 100.0 µM 93% | [10]; at 33.0 µM 80% | [10]; at 100.0 µM 93% | [11]; at 11.0 µM 70% | [11]; at 33.0 µM 96% | [11]; at 100.0 µM 94% | [12]; at 33.0 µM 71% | [12]; at 100.0 µM 87% | [13]; [18] 98% | [13]; at 50.0 µM 95.2% | [14]; at 11.0 µM 75% | [14]; at 33.0 µM 94% | [14]; at 100.0 µM 91%
inactive: [1]; at 1.2 µM 0% | [1]; at 3.7 µM 16% | [1]; at 11.0 µM 50% | [2]; at 1.2 µM -1% | [2]; at 3.7 µM 18% | [2]; at 11.0 µM 39% | [2]; at 33.0 µM 61% | [2]; at 100.0 µM 65% | [3]; at 1.2 µM -7% | [3]; at 3.7 µM 9% | [3]; at 11.0 µM 14% | [3]; at 33.0 µM 52% | [4]; at 1.2 µM 1% | [4]; at 3.7 µM 37% | [4]; [17] 24% | [4]; [18] 64% | [5]; at 1.2 µM -3% | [5]; at 3.7 µM 3% | [5]; [17] 12% | [5]; at 11.0 µM 37% | [6]; [17] -3% | [6]; [18] 15% | [7]; at 1.2 µM -7% | [7]; at 3.7 µM 1% | [7]; at 11.0 µM 31% | [8]; [17] 27% | [9]; at 1.2 µM -4% | [9]; at 3.7 µM 3% | [9]; [17] -26% | [9]; at 11.0 µM 55% | [10]; at 1.2 µM 0% | [10]; at 3.7 µM 5% | [10]; at 11.0 µM 28% | [11]; at 1.2 µM -4% | [11]; at 3.7 µM 18% | [12]; at 1.2 µM -1% | [12]; at 3.7 µM 9% | [12]; at 11.0 µM 40% | [13]; [17] 9% | [14]; at 1.2 µM 1% | [14]; at 3.7 µM 13%

CC12CCC(C1)C(C)(C)C2OC(=O)c1ccccc1N (stereo unspecified)
inactive: [15]; at 1.2 µM -1% | [15]; at 3.7 µM -1% | [15]; at 11.0 µM -4% | [15]; at 33.0 µM -13% | [15]; at 100.0 µM 14% | [2]; at 1.2 µM 6% | [2]; at 3.7 µM 5% | [2]; at 11.0 µM 0% | [2]; at 33.0 µM 7% | [2]; at 100.0 µM 1% | [3]; at 1.2 µM -3% | [3]; at 3.7 µM 0% | [3]; at 11.0 µM -5% | [3]; at 33.0 µM -9% | [3]; at 100.0 µM 5% | [4]; at 1.2 µM 9% | [4]; at 3.7 µM 6% | [4]; [17] -6% | [4]; at 11.0 µM 7% | [4]; at 33.0 µM 30% | [4]; [18] 50% | [4]; at 50.0 µM -5.6% | [4]; at 100.0 µM 61% | [5]; at 1.2 µM -1% | [5]; at 3.7 µM -2% | [5]; [17] -26% | [5]; at 11.0 µM -6% | [5]; at 33.0 µM 1% | [5]; [18] -26% | [5]; at 50.0 µM 2.7% | [5]; at 100.0 µM 39% | [16]; at 1.2 µM 7% | [16]; at 3.7 µM 2% | [16]; at 11.0 µM -6% | [16]; at 33.0 µM 4% | [16]; at 100.0 µM 17% | [6]; [17] -5% | [6]; [18] 56% | [6]; at 50.0 µM 10.8% | [7]; at 1.2 µM -1% | [7]; at 3.7 µM -2% | [7]; at 11.0 µM -3% | [7]; at 33.0 µM 14% | [7]; at 100.0 µM 61% | [8]; [17] -2% | [8]; [18] 32% | [8]; at 50.0 µM -8.95% | [9]; at 1.2 µM 0% | [9]; at 3.7 µM 3% | [9]; [17] 12% | [9]; at 11.0 µM 9% | [9]; at 33.0 µM 23% | [9]; at 50.0 µM 18% | [10]; at 1.2 µM -10% | [10]; at 3.7 µM -8% | [10]; at 11.0 µM -21% | [10]; at 33.0 µM -8% | [10]; at 100.0 µM 7% | [11]; at 1.2 µM 2% | [11]; at 3.7 µM -1% | [11]; at 11.0 µM -5% | [11]; at 33.0 µM 11% | [11]; at 100.0 µM 38% | [12]; at 1.2 µM -11% | [12]; at 3.7 µM 0% | [12]; at 11.0 µM -24% | [12]; at 33.0 µM -10% | [12]; at 100.0 µM 36% | [13]; [17] 14% | [13]; at 50.0 µM -2.55% | [14]; at 1.2 µM 3% | [14]; at 3.7 µM 5% | [14]; at 11.0 µM 4% | [14]; at 33.0 µM 9% | [14]; at 100.0 µM 54%
active: [9]; [18] 80% | [9]; at 100.0 µM 79% | [13]; [18] 82%
